# PubChem BioAssay (Tox21)
# Records with an inconclusive call do not appear. Where a call stands in place of a potency, no number is given. The source made the active and inactive calls. Calls follow the shape of the dose curve; as a rule, active = well fitted cell-killing curve with a large enough effect in the repeat runs; inconclusive = weak or mixed curves, or effect the other way; inactive = flat fitted curve, though single readings scatter.
# Assay: qHTS assay to identify small molecule antagonists of the androgen receptor (AR) signaling pathway using the MDA cell line - cell viability counter screen (AID 743041; also: nearly all actives have a fitted effect of over 45% in size)
# Details: MDA-kb2 viability, CellTiter-Fluor, 16 h, cells co-treated with R1881 androgen agonist; series mostly up to 70.3 µM
# From the text: National Center for Advancing Translational Sciences [NCATS]
# NIH Chemical Genomics Center [NCGC]
# U.S. Environmental Protection Agency [EPA]
# National Institutes of Environmental Health Sciences [NIEHS]
# National Toxicology Program [NTP]
# U.S. Food and Drug Administration [FDA]
# Androgen receptor (AR), a nuclear hormone receptor, plays a critical role in AR-dependent prostate cancer and other androgen related diseases. Endocrine disrupting chemicals (EDCs) and their interactions with steroid hormone receptors like AR may cause disruption of normal endocrine function as well as interfere with metabolic homeostasis, reproduction, developmental and behavioral functions. To identify the compounds that inhibit AR signaling, MDA-kb2 AR-luc cell line (from ATCC, deposited by Wilson et al.) was used to screen the Tox21 10K compound library. MDA-kb2 AR-luc cell line is human breast carcinoma cell line that was stably transfected with a luciferase reporter gene under control of the MMTV promoter containing response elements for both androgen receptor (AR) and glucocorticoid receptor (GR). The cytotoxicity of the Tox21 compound library against the MDA-kb2 AR-luc cell line was tested in parallel by measuring the cell viability using CellTiter-Fluor assay (Promega, Madison, WI) in the same wells.
# Tox21 Assay Protocol Summary:
# MDA-kb2 AR-luc cells were dispensed at 3,000 cells/4 uL/well of culture medium into white wall/solid-bottom 1536-well plates using a Multidrop Combi (ThermoFisher Scientific, Waltham, MA) dispenser. After the assay plates were incubated at a 37C and 0% CO2 for 5 hr, 23 nL of compounds dissolved in DMSO, positive controls or DMSO only was transferred to the assay plate by a Pintool station (Kalypsys, San Diego, CA), followed by addition of 1 uL of agonist (R1881) in culture medium using a Bioraptr Flying Reagent Dispenser (FRD) workstation (Beckman Coulter, Indianapolis, IN, USA). The plates were incubated at a 37C and 0% CO2 for 16 h. After 15.5 h incubation, 1uL of CellTiter-Fluor reagent (Promega) was added using a Bioraptr FRD to each plate for measuring cytotoxicity. The fluorescence intensity was quantified on a ViewLux plate reader (PerkinElmer, Shelton, CT) following 30 min incubation at 37C and 0% CO2.
row,SMILES,Potency
1,CC(C)(CCC(=O)O)C(=O)O,inactive
2,CCCCCCC1CCC(=O)O1 (stereo not given),inactive
3,CC12CCC(C(=O)C1=O)C2(C)C (stereo not given),inactive
4,CCN1CCOCC1,inactive
5,CCCCCCCCN1CCCC1=O,inactive
6,NS(=O)(=O)Cc1noc2ccccc12,inactive
7,C[C@H]1C[C@H]2[C@@H]3CCC4=CC(=O)C=C[C@]4(C)[C@H]3C(=O)C[C@]2(C)[C@@]1(O)C(=O)CO,inactive
8,O=C(c1ccccc1)C1(O)CCCCC1,inactive
9,O=C(O)CNC(=O)c1ccc(CO)o1,inactive
10,CCCCN1C=CN(C)C1,inactive
11,CO[C@@]1(NC(=O)CSC[C@@H](N)C(=O)O)C(=O)N2C(C(=O)O)=C(CSc3nnnn3C)CS[C@@H]21,inactive
12,CCCOC(=O)CC,inactive
13,C=CCCCCCCCCC(=O)OCC,inactive
14,CC(=O)c1ccccc1[N+](=O)[O-],inactive
15,NC(N)=NCCN1CCCCCCC1,inactive
16,CCCCCCCCCCCCCCC(=O)O,inactive
17,c1ccc2sc(SN3CCOCC3)nc2c1,inactive
18,Cc1ccccc1N=C(N)N=C(N)N,inactive
19,O=C(c1ccccc1O)c1ccccc1O,inactive
20,CN(C)CCN(C)CCN(C)C,inactive

row,SMILES,Potency
1,CN1[C@@H]2CC[C@H]1CC(OC(=O)C(O)c1ccccc1)C2 (stereo not given in full),inactive
2,CCCCCCCC1CCCC1=O (stereo not given),inactive
3,CCCO[Si](OCCC)(OCCC)OCCC,inactive
4,CC1(C)[C@@H]2CC[C@@]1(C)[C@H](O)C2,inactive
5,CC(C)[C@H]1CC[C@@H](C)CC1=O,inactive
6,CCOCC(C)O (stereo not given),inactive
7,Cc1ccnc(NS(=O)(=O)c2ccc(N)cc2)n1,inactive
8,CN(C)[C@@H]1C(=O)C(C(=O)NCN2CCCC2)=C(O)[C@@]2(O)C(=O)C3=C(O)c4c(O)cccc4[C@@](C)(O)C3C[C@@H]12 (stereo not given in full),inactive
9,C[C@@H]1CCC[C@H](C)N1,inactive
10,CC(=O)OCC(=O)[C@@]1(O)[C@H](C)C[C@H]2[C@@H]3CCC4=CC(=O)C=C[C@]4(C)[C@@]3(F)[C@@H](O)C[C@@]21C,inactive
11,CC[N+](C)(CC)CCOC(=O)C1c2ccccc2Oc2ccccc21,inactive
12,CC(C)COC(=O)c1ccc(N)cc1,inactive
13,CC(C)(C)C(=O)c1ccccc1,inactive
14,COc1cc(C(=O)OC(COCCC(C)C)CN2CCOCC2)cc(OC)c1OC (stereo not given),inactive
15,C=C(C)C(=O)OCCOCCOCCOCCOC(=O)C(=C)C,inactive
16,NCCCC[C@H](N[C@@H](CCc1ccccc1)C(=O)O)C(=O)N1CCC[C@H]1C(=O)O,inactive
17,CCN(CC#N)c1cccc(C)c1,inactive
18,CC(=O)C1CCCCC1=O (stereo not given),inactive
19,COC(=O)Nc1ccc(Cl)c(Cl)c1,inactive
20,C=CCOCC(O)CO (stereo not given),inactive
